Assay results as given in the supplement of paper PMC11732987, “Enantioselective OTUD7B fragment discovery through chemoproteomics screening and high-throughput optimisation” (Communications Chemistry, 2025).

Key:
Test in all cases: log2 ratio of Biotin-Ahx-Ub-VS probe labelling (fragment/DMSO); higher = less target engagement (more negative = stronger competition), active = hit call of the paper (q ≤ 0.05, log2 ratio ≤ -1)
Conditions in all cases: compound concentration: 200 uM; treatment time: 3 h
USP34 = USP34 (UniProt Q70CQ2)
In short: (§1)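 Labelling with Biotin-Ahx-Ub-VS (0.5 µM final, 1 h) followed a 3 h triplicate treatment of HEK293T lysate (495 µg per sample, Tris/CHAPS/IGEPAL buffer with protease inhibitors) with fragment at 200 µM or vehicle. Labelled DUBs were NeutrAvidin-enriched, digested with LysC and trypsin, and run by diaPASEF LC-MS/MS. The values, average log2 fragment/vehicle ratios by unpaired t-test, come from global-median-normalised Spectronaut label-free quantities. Proteins with ≥2 unique peptides were used.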

USP36 = molecular target: T1, USP36 (UniProt Q9P275)
T1 sequence (whole entry): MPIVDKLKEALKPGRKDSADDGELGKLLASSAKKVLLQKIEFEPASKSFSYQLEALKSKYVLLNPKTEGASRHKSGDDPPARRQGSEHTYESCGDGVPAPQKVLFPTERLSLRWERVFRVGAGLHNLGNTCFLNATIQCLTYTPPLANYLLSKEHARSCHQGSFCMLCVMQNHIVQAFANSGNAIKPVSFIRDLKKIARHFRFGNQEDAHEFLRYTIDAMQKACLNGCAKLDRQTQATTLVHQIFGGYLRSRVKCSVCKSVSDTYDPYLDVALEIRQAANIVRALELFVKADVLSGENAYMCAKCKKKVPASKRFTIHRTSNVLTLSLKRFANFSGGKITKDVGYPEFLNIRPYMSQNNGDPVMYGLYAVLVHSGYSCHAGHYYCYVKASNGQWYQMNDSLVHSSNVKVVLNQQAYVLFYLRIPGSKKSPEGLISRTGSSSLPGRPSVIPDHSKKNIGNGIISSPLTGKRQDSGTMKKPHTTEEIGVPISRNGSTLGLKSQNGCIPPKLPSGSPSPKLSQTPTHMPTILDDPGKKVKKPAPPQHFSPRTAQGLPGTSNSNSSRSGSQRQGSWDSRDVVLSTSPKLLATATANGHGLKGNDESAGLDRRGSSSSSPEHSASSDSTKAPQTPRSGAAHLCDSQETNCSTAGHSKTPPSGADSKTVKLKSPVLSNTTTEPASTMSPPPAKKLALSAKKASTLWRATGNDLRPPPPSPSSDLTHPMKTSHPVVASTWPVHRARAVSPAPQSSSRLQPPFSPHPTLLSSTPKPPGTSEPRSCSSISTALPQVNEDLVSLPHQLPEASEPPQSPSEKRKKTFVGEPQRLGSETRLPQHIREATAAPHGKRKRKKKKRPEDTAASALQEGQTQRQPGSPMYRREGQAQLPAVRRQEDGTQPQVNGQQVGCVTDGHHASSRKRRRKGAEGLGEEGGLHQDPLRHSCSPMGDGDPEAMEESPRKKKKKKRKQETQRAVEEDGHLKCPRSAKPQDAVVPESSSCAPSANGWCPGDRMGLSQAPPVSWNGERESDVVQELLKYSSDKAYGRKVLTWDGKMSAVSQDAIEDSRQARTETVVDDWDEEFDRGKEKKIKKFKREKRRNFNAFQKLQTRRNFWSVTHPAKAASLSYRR
In short: as §1

USP38 = molecular target: T2, USP38 (UniProt Q8NB14)
T2 sequence (whole entry): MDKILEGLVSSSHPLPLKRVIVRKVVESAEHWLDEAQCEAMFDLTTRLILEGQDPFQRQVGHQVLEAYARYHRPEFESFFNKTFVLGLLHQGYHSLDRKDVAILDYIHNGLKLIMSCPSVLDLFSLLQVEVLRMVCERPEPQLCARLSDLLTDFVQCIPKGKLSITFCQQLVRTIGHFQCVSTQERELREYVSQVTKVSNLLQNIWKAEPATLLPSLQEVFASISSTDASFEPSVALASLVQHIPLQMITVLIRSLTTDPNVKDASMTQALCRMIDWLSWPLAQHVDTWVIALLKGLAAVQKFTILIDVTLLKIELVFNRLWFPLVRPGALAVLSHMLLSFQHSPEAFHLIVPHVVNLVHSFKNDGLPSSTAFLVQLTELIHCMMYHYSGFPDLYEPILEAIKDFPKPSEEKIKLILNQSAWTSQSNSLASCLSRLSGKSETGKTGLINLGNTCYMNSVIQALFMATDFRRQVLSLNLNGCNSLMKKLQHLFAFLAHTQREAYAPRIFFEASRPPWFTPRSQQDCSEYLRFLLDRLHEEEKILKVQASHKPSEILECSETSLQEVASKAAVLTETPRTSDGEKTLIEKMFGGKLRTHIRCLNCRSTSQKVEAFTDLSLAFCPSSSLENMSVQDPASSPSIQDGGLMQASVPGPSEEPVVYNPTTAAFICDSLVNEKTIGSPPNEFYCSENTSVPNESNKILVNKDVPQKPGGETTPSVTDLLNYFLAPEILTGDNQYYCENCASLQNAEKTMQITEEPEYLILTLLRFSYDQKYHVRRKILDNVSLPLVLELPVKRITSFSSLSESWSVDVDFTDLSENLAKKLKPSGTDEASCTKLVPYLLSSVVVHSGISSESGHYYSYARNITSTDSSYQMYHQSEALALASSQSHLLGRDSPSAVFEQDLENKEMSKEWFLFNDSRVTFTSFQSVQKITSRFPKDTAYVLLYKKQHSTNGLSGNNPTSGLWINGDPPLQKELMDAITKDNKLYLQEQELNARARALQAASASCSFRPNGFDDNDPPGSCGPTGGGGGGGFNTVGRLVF
In short: as §1

USP39 = molecular target: T3, USP39 (UniProt Q53GS9)
T3 sequence (whole entry): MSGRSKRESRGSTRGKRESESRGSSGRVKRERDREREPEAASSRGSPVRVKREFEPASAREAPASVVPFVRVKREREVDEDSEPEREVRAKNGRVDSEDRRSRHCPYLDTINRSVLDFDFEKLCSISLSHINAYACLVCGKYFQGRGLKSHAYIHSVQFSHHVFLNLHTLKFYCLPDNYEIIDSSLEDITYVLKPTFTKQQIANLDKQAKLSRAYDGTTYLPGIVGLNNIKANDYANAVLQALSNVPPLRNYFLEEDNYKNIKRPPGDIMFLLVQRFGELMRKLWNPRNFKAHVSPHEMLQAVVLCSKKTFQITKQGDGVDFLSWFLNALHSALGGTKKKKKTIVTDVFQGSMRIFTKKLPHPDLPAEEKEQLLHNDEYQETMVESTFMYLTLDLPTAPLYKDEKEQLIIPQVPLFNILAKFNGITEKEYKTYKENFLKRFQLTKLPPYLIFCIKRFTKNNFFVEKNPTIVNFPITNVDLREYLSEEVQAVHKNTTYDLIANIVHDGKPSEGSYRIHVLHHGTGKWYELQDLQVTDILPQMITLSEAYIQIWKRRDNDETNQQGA
In short: as §1

USP4 = molecular target: T4, USP4 (UniProt Q13107)
T4 sequence (whole entry): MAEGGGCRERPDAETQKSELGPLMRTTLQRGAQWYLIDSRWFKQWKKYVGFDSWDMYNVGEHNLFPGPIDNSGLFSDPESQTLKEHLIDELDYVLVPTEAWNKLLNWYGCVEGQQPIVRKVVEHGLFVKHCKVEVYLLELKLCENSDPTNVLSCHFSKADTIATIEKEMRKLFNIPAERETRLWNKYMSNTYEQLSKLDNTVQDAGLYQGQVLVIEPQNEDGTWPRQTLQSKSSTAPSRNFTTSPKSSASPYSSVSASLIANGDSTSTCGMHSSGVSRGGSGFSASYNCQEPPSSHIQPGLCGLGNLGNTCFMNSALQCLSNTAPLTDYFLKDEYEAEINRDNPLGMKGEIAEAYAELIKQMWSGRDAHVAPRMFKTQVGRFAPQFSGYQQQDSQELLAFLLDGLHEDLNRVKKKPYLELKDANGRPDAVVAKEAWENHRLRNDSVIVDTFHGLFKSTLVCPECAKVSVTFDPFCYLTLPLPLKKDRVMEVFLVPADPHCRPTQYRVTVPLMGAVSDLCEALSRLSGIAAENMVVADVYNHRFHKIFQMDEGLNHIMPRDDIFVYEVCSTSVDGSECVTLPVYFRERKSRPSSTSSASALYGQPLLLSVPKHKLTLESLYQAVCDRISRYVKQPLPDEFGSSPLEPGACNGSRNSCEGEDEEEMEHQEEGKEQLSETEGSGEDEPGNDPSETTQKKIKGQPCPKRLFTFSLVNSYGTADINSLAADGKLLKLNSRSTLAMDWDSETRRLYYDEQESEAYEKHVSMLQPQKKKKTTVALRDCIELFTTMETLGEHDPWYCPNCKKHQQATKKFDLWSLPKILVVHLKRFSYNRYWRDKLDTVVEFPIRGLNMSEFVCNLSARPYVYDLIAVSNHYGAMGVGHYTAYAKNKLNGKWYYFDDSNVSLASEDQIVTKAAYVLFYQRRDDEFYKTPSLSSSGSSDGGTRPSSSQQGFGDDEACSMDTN
In short: as §1

Measured: log2 ratio of Biotin-Ahx-Ub-VS probe labelling

USP34, sequence (Q70CQ2 whole entry, the tested form may be a part): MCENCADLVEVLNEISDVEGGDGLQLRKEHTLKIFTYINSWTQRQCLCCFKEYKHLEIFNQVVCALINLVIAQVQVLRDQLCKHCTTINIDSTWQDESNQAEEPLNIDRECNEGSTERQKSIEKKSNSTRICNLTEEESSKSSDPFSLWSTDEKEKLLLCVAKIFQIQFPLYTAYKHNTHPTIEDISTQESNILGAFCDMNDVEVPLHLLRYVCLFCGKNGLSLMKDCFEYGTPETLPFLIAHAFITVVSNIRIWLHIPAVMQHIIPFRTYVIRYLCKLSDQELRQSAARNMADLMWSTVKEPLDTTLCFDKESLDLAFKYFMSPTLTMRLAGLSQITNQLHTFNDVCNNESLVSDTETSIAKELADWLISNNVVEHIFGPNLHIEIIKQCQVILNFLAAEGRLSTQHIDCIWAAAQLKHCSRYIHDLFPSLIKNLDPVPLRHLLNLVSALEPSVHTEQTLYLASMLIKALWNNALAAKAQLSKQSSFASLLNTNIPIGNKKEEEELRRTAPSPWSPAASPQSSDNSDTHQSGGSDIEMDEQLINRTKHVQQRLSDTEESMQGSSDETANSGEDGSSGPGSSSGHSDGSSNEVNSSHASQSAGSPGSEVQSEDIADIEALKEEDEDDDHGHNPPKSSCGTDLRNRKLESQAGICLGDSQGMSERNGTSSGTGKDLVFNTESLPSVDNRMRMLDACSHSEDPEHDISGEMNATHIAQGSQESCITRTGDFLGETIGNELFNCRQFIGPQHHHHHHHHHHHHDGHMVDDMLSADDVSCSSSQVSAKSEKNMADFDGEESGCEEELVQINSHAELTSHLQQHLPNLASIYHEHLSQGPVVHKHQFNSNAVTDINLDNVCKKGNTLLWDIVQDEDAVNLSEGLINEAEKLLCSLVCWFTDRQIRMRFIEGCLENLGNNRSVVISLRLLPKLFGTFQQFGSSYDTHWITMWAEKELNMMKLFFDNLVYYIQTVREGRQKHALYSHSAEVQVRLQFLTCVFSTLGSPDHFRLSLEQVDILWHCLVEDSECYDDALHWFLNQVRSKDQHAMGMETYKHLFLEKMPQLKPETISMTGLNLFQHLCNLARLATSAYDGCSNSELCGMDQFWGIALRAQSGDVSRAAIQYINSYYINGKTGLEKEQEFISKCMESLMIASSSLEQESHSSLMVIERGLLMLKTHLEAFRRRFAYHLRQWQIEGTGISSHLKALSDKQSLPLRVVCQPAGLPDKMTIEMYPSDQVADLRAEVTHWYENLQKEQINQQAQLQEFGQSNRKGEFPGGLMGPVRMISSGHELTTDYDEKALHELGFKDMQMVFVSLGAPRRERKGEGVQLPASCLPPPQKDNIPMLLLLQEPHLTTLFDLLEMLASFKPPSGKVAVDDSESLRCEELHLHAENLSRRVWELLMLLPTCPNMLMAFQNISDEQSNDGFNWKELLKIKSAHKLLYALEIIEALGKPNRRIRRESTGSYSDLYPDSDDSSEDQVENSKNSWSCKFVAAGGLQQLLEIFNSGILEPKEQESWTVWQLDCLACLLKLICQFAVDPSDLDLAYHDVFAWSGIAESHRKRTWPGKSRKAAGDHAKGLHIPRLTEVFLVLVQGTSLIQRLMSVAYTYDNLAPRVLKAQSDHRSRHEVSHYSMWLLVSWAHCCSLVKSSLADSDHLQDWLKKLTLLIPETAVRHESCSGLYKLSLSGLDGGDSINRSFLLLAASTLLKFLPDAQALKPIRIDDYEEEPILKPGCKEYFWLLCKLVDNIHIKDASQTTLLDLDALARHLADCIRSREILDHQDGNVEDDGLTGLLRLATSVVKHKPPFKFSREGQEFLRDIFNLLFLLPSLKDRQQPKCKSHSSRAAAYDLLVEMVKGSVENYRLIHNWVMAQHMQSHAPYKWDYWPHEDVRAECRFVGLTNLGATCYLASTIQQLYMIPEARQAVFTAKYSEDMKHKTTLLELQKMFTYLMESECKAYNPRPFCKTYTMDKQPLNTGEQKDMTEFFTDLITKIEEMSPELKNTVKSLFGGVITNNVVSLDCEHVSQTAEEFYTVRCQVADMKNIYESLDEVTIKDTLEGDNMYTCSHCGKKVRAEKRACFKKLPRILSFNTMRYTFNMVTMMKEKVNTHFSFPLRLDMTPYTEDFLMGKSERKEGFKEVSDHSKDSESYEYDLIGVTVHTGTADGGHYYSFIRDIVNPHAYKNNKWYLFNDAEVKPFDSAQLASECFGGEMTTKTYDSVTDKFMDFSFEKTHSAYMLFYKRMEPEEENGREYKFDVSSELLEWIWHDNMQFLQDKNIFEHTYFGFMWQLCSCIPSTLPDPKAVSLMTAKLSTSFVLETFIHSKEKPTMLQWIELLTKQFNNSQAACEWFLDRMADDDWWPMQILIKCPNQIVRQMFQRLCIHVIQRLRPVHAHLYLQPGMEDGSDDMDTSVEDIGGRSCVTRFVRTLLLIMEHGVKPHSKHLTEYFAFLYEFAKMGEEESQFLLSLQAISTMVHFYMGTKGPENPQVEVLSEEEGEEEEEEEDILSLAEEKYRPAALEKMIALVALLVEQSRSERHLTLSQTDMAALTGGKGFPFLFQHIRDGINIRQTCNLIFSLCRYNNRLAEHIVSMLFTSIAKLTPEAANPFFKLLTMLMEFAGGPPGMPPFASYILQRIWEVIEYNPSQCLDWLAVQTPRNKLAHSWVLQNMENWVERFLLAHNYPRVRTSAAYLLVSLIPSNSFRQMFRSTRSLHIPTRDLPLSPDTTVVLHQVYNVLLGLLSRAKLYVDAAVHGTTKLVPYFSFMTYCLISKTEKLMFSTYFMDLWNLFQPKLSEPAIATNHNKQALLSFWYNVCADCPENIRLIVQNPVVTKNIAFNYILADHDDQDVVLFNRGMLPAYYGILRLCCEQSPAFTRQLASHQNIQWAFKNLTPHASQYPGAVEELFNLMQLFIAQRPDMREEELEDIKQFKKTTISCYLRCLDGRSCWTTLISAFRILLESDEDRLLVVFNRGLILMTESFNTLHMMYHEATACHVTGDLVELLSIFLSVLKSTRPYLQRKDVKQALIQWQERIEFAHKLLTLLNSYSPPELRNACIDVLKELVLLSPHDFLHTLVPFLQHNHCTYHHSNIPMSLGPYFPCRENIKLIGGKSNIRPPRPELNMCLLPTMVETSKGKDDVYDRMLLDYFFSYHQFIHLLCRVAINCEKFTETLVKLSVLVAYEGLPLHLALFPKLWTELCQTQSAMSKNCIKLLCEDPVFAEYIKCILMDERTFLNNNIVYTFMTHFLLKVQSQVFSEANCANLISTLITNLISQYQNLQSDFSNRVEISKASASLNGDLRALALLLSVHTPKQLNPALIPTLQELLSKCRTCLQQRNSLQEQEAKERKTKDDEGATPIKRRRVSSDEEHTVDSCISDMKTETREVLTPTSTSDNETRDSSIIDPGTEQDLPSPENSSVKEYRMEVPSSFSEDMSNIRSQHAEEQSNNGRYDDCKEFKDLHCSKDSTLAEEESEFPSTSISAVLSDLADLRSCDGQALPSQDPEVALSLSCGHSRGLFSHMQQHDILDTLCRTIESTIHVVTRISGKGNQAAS

CS(=O)(=O)c1ccc(NC(=O)CCl)cc1
inactive: USP34 0.0382 | USP36 0.166 | USP38 0.0532 | USP39 -0.186 | USP4 -0.0813
